# Where “and” joins values, the source holds several entries; their conditions need not be identical. Equal values may be shown once. Records with an inconclusive call do not appear. Calls of active or inactive are those of the source.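 Rule for the calls, unless noted: active = compounds whose cell count with miR-34 switched on is under 0.7 times the count with it off; inactive = the rest.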
# Experiments:
# [1] = target: ATP-dependent translocase ABCB1 (Homo sapiens) (UniProt P08183); assay: P-glycoprotein substrate transport blockade – cell-based (AID 377; in the data active = fluorescence slope change above about 50%); settings: MDR1-expressing cells, fluorescent substrate accumulation slope; stronger effect = higher value; concentration not given here
# Chain of ATP-dependent translocase ABCB1 (Homo sapiens) (P08183 whole entry, looked up): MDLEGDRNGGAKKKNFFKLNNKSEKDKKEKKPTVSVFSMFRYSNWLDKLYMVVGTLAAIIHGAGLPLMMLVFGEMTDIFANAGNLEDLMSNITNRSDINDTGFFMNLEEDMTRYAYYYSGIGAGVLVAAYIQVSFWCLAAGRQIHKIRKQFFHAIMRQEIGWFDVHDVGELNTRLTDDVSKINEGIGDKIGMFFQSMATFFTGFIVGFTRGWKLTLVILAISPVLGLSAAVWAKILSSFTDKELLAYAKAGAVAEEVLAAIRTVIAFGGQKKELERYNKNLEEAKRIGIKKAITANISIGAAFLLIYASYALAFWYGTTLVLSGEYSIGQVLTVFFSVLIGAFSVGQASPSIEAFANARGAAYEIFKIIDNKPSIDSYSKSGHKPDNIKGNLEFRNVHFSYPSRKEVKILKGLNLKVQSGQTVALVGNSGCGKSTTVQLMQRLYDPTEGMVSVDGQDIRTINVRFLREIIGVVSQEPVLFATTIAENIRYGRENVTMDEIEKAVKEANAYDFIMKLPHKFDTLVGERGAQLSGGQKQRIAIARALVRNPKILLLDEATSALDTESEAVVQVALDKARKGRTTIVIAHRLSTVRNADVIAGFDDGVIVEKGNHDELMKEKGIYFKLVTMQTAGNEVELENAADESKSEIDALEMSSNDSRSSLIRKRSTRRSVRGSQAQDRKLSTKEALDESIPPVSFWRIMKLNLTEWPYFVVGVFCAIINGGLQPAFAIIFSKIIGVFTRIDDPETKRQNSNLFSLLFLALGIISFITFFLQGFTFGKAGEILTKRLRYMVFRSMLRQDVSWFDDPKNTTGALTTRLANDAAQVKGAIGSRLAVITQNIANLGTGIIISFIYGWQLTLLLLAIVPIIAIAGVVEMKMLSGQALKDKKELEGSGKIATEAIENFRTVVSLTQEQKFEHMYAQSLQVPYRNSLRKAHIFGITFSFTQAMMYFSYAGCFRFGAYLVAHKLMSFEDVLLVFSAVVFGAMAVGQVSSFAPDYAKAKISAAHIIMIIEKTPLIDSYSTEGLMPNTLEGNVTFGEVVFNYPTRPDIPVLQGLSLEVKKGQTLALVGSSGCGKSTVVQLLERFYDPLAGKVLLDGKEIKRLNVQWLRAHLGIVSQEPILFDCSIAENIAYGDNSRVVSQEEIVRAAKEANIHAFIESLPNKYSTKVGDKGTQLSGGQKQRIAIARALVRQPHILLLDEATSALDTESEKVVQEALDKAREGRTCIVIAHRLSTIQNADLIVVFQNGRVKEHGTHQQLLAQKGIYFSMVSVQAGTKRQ
# [2] = compounds altering viability of human ES cells (AID 493140; call rule not given here;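 note: cells exposed to compounds for four days before counting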); settings: human embryonic stem cell survival screen; stronger effect = higher value
# [3] = P. berghei load reduction in hepatocytes – cell-based, HepG2, luciferase luminescence, HepG2 viability, primary screen (AID 624349; in the data active = parasite load remaining mostly below about 12%, no sharp cut-off; inactive = mostly above about 10%;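 note: 100% = mean of DMSO negative control wells on the same plate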); settings: P. berghei liver stage in HepG2, luciferase luminescence, concentration not given here; parasite load remaining: stronger effect = lower value; viability: measured here: HepG2 viability without parasites
# [4] = viability loss with induced miR-34 in A549 – imaging, A549 dox-inducible miR-34, nuclei and caspase counts, primary screen (AID 1347080); settings: A549 miR-34 inducible, Hoechst nuclei count, 48 h
# [5] = MELAS cybrid and Rieske KO viability enhancers – cell-based, MELAS cybrids, Rieske KO mouse fibroblasts, CellTiter-Glo, primary screen (AID 1508586;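 active = mean z-score across replicates of 1.96 or higher in either the MELAS or the Rieske mutant cell line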;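 note: z relative to plate mean and SD of compound and empty wells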); settings: low glucose
# [6] = galactose survival enhancers in mitochondrial complex I cybrids – cell-based, galactose medium, ATP luminescence, primary screen (AID 1645843;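 active = z-score of at least 1.8 in each of two replicates, scored against plate mean and spread of sample wells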;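 note: positive z means more ATP and so rescue of galactose-driven cybrid death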); settings: complex I mutant cybrid cells, 72 h, stronger effect = higher value
# [7] = compounds altering circadian rhythm period length – cell-based, LOPAC library, luminescence reporter (AID 2774; call rule not given here;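 note: values are relative to mean of DMSO wells on each plate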); settings: circadian reporter cells, at 7 µM, actives lie on both sides
# [8] = system: Hepatitis C virus NS3 helicase; assay: blockers of NS3h binding to ssDNA – biochemical, fluorescence polarization, LOPAC1280 library, primary screen (AID 687035; in the data active = inhibition above about 37%); settings: Purified HCV NS3 helicase, Cy5-dT15 ssDNA binding fluorescence polarization; stronger effect = higher value; concentration not given here
# [9] = compounds altering Cy5-DNA-NS3h complex signal – biochemical, LOPAC1280, artefact control for HCV NS3 helicase inhibitor project (AID 687037; call rule not given here); settings: Cy5-DNA-NS3h complex fluorescence interference counterscreen
# [10] = measured here: relative caspase fold change +Dox/-Dox
# [11] = measured here: total cells with miR-34 induction, stronger effect = lower value
# [12] = measured here: total cells without miR-34 induction
# [13] = stronger effect = lower value, cell number ratio, induced over uninduced
structure (smiles),measurement,setting,value
C[C@]12CCC3[C@@H](CC[C@@H]4C[C@H](O)CC[C@]34C)[C@@H]1CCC2=O (some centres undefined),fluorescence slope change,[1],52.7% (active)
same,survival,[2],4.25 (inactive)
same,parasite load remaining,[3],68.6% (inactive)
same,viability,[3],95.7%
same,fold change,[4]; stronger effect = lower value,0.895 (inactive)
same,fold change,[4]; [10],1.16
same,cell count,[4]; [11],8930
same,cell count,[4]; [12],9980
same,z-score,"[5]; MELAS cybrid survival, CellTiter-Glo 48 h, stronger effect = higher value",-0.449 (inactive)
same,z-score,"[5]; Rieske KO mouse fibroblast survival, CellTiter-Glo 72 h",0.448
CC1CCCC(O)CCCCCc2cc(O)cc(O)c2C(=O)O1 (centres undefined),fold change,[4]; stronger effect = lower value,0.901 (inactive)
same,fold change,[4]; [10],1.75
same,cell count,[4]; [11],8720
same,cell count,[4]; [12],9680
same,z-score,[6],-0.095 (inactive)
NC(CCCCCP(=O)(O)O)C(=O)O (centres undefined),period change,[7],-0.03 h (inactive)
same,inhibition,[8],-1% (inactive)
same,fluorescence ratio (interference),[9],1 (inactive)
same,fold change,[4]; stronger effect = lower value,1.02 (inactive)
same,fold change,[4]; [10],2.45
same,cell count,[4]; [11],10400
same,cell count,[4]; [12],10200
same,z-score,[6],0.42 (inactive)
Nc1cc2c(ncn2CCOCP(=O)(O)O)c(=O)[nH]1,fold change,[4]; stronger effect = lower value,1.06 (inactive)
same,fold change,[4]; [10],1.02
same,cell count,[4]; [11],3380
same,cell count,[4]; [12],3200
same,z-score,[6],-0.655 (inactive)
C=C1C/C(=C/C)C(=O)O[C@@H]2CCN3CC=C(COC(=O)[C@]1(C)O)[C@H]23,survival,[2],10.6 (inactive)
same,parasite load remaining,[3],91.1% (inactive) and 73.7% (inactive)
same,viability,[3],125% and 77.7%
same,fold change,[4]; stronger effect = lower value,0.88 (inactive)
same,fold change,[4]; [10],1.73
same,cell count,[4]; [11],9540
same,cell count,[4]; [12],10800
COC1=C[C@@H]2C3=C([C@@H]2C1=O)[C@@H](NC(C)=O)CCc1cc(OC)c(OC)c(OC)c13,fluorescence slope change,[1],70.2% (active)
same,parasite load remaining,[3],62.8% (inactive)
same,viability,[3],107%
same,fold change,[4]; [13],0.865 (inactive)
same,fold change,[4]; [10],1.41
same,cell count,[4]; [11],9450
same,cell count,[4]; [12],10900
C[C@H]1C2Cc3ccc(O)cc3C1(C)CCN2CC1CC1 (some centres undefined),period change,[7],-0.055 h (inactive)
same,fold change,[4]; stronger effect = lower value,0.949 (inactive)
same,fold change,[4]; [10],1.14
same,cell count,[4]; [11],10600
same,cell count,[4]; [12],11200
same,z-score,[6],-0.12 (inactive)
Oc1ccc2c3c1OC1c4[nH]c5ccccc5c4C[C@@]4(O)C(C2)N(CC2CC2)CC[C@]314 (some centres undefined),fold change,[4]; stronger effect = lower value,0.943 (inactive)
same,fold change,[4]; [10],1.78
same,cell count,[4]; [11],8150
same,cell count,[4]; [12],8650
same,z-score,[6],-0.925 (inactive)
C/C=C1/C[C@@H](C)[C@](O)(CO)C(=O)OCC2=CCN3CC[C@@H](OC1=O)[C@@H]23,fluorescence slope change,[1],18.1% (inactive)
same,survival,[2],3.83 (inactive)
same,parasite load remaining,[3],209% (inactive) and 79.8% (inactive)
same,viability,[3],107% and 75%
same,fold change,[4]; stronger effect = lower value,0.877 (inactive)
same,fold change,[4]; [10],2.22
same,cell count,[4]; [11],8650
same,cell count,[4]; [12],9870
CC[C@H]1CN2CCC1C[C@H]2[C@H](O)c1ccnc2ccc(OC)cc12 (some centres undefined),survival,[2],6.08 (inactive)
same,parasite load remaining,[3],83.6% (inactive) and 51.6% (inactive)
same,viability,[3],106% and 80.9%
same,fold change,[4]; [13],0.867 (inactive)
same,fold change,[4]; [10],1.17
same,cell count,[4]; [11],8140
same,cell count,[4]; [12],9390
C[C@]12CCC3C(CCC4=CC(=O)CC[C@@]43C)C1CCC2O (some centres undefined),fold change,[4]; stronger effect = lower value,0.881 (inactive)
same,fold change,[4]; [10],1.72
same,cell count,[4]; [11],8500
same,cell count,[4]; [12],9660
same,z-score,[6],0.515 (inactive)
CC(C)C[C@H]1C(=O)N2CCC[C@H]2[C@]2(O)O[C@](NC(=O)[C@@H]3C=C4c5cccc6[nH]cc(c56)C[C@H]4N(C)C3)(C(C)C)C(=O)N12,fluorescence slope change,[1],95.9% (active)
same,survival,[2],9.42 (inactive)
same,parasite load remaining,[3],59.7% (inactive)
same,viability,[3],94.6%
same,fold change,[4]; stronger effect = lower value,0.917 (inactive)
same,fold change,[4]; [10],1.12
same,cell count,[4]; [11],7540
same,cell count,[4]; [12],8220
CCCCC/C=C\C/C=C\C/C=C\C/C=C\CCCC(=O)N[C@H](C)CO,survival,[2],87.2 (inactive)
same,fold change,[4]; stronger effect = lower value,0.941 (inactive) and 1.01 (inactive)
same,fold change,[4]; [10],0.931 and 0.764
same,cell count,[4]; [11],5390 and 6000
same,cell count,[4]; [12],5730 and 5950
CC(C)[C@]12OC1C1O[C@]13[C@]1(OC1CC1C4=C(CC[C@@]13C)C(=O)OC4)C2O (some centres undefined),fold change,[4]; [13],0.971 (inactive)
same,fold change,[4]; [10],1.93
same,cell count,[4]; [11],2260
same,cell count,[4]; [12],2320
same,z-score,[6],-1.85 (inactive)
C[C@]12CCC(=O)C=C1CCC1C2CC[C@@]2(C)C1CC[C@]2(C)O (some centres undefined),fold change,[4]; stronger effect = lower value,1.16 (inactive)
same,fold change,[4]; [10],0.795
same,cell count,[4]; [11],2670
same,cell count,[4]; [12],2300
same,z-score,[6],-1.03 (inactive)
NC(Cn1oc(=O)[nH]c1=O)C(=O)O (centres undefined),period change,[7],-0.055 h (inactive)
same,fold change,[4]; stronger effect = lower value,0.991 (inactive)
same,fold change,[4]; [10],0.896
same,cell count,[4]; [11],10000
same,cell count,[4]; [12],10100
same,z-score,[6],0.64 (inactive)
COc1cccc([C@@]2(O)CCCCC2CN(C)C)c1 (some centres undefined),fold change,[4]; stronger effect = lower value,0.881 (inactive)
same,fold change,[4]; [10],1.09
same,cell count,[4]; [11],9920
same,cell count,[4]; [12],11300
same,z-score,[6],0.56 (inactive)
C[C@]12CCC(O)CC1=CCC1C2CC[C@]2(C)C(=O)CCC12 (some centres undefined),fold change,[4]; stronger effect = lower value,1.16 (inactive)
same,fold change,[4]; [10],1.21
same,cell count,[4]; [11],7950
same,cell count,[4]; [12],6860
same,z-score,[6],-0.11 (inactive)
C[C@]12CC3SC3C[C@@H]1CC[C@@H]1[C@@H]2CC[C@]2(C)[C@@H](O)CC[C@@H]12 (some centres undefined),survival,[2],17.5 (inactive)
same,parasite load remaining,[3],87.8% (inactive)
same,viability,[3],72.9%
same,fold change,[4]; stronger effect = lower value,0.913 (inactive)
same,fold change,[4]; [10],0.52
same,cell count,[4]; [11],9130
same,cell count,[4]; [12],10000
